High-throughput results deposited in PubChem BioAssay by Broad Institute.
Tg IFNy HTS: blocks Toxoplasma gondii growth in the presence of IFN-gamma | actives 3.8% (n = 69,000) | activity change, negative = inhibition, % (test concentration not listed) | Toxoplasma gondii growth in IFN-gamma-treated host cells; hits give low values; in the data active means activity change below about -70%, passing the limit was not always enough;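 further: host cells are HeLa cells infected with Toxoplasma gondii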
Starred values were filed as active, the others as inactive; ! = repeats disagree. The entries come from a sample that favours hits as a whole.

SMILES | Tg IFNy HTS
Cc1ccc(-c2nc(C)c(CCNC(=O)C(=O)Nc3cccc(Cl)c3)s2)cc1 | 70
CC(NC(=O)c1c(O)c2cccnc2n(-c2cccc(F)c2)c1=O)c1ccc(F)cc1 (stereo not drawn) | 50
Cc1nc2cc3c(=O)oc(C)nc3cc2c(=O)o1 | 19
COc1ccc([C@H]2C/C=C\C[C@@H](c3ccc4c(c3)OCO4)NC(=O)CCC(=O)N2)c(OC)c1 | -52
COc1ccc(CNC(=O)CC2N=C3c4ccccc4N=C(SCc4cc(=O)n5cc(Cl)ccc5n4)N3C2=O)cc1 (stereo not drawn) | -11
CCCn1ccc(C(=O)N2CCCCC2c2nnc(C3CCN(C(=O)CC)CC3)o2)n1 (stereo not drawn) | -12
Cc1ccc(S(=O)(=O)n2c(N)nc3ccccc32)cc1 | 18
Cc1ncc(CN2CCOC3(COCCN(C(=O)C(C)C)C3)C2)n1C (stereo not drawn) | -7
CN(C)C(=O)n1c(C(=O)NCc2ccco2)cc2c1c1ccccc1n2CC1CC1 | -6
COCCN1C(=O)CCc2cc(NC(=O)c3cncc(Br)c3)ccc21 | 1
CCN1C(=O)CCc2cc(NS(=O)(=O)c3ccc(F)cc3F)ccc21 | -11
CCOc1cccc(C2c3[nH]c4ccccc4c3CCN2C(=O)c2ccncc2)c1 (stereo not drawn) | -84*
O=C(NC1CC1)c1ccc(-c2csc(C3CC3)n2)cc1 | 109
O=C(c1csc(Cc2ccccc2)n1)N1CCCC1c1ccccn1 (stereo not drawn) | 7
COCCC(=O)N1Cc2nccn2CC(COCc2cccnc2)C1 (stereo not drawn) | -2
CC1CCN(S(=O)(=O)c2ccc3c(c2)CCC(=O)N3CC(=O)Nc2ccc(Cl)cc2)CC1 | -92*
CCOc1ccc(-c2nc3c(s2)CN(C(=O)Nc2cc(C)ccc2C)CC3)cc1 | -112*
Cc1ccc(-c2nc(Cn3nnc(C(=O)NC4CCCC4)c3C)c(C)o2)cc1 | -101*
Cc1cc(C)c2cc(C(=O)Nc3ccc(OC(F)(F)F)cc3)[nH]c2c1 | 39
COc1ccc(CN(Cc2cnc(OC)nc2)C2CC(C)(C)NC(C)(C)C2)cc1 | -10
O=C(Nc1ccc2c(c1)CS(=O)(=O)C2)c1cccs1 | 48
CCc1nc(OCC(=O)Nc2cccc(C)c2C)c2ccccc2n1 | -5
O=C(Nc1cc(C(F)(F)F)ccc1N1CCCCC1)c1ccncc1 | 16
O=C(Nc1sc(NC(=O)c2cccs2)nc1-c1cccs1)c1ccccc1 | 2
CCS(=O)(=O)N1CC[C@@H]2O[C@@H](c3nnc(C)o3)CC[C@@H]21 | -12
SMILES | Tg IFNy HTS
Cc1nc(N2CCN(c3cc(=O)[nH]nc3-c3ccccc3)CC2)c2cnn(C)c2n1 | -84*
Cc1oc(-c2ccc(NC(=O)Cc3ccc(F)cc3)cc2)nc1Cn1cccn1 | 11
CC(C)(C)c1ccc(C23OC(=O)C4(CCCC4)C2OC(=O)C32CCCC2)cc1 (stereo not drawn) | -73*
Cc1cccc(S(=O)(=O)N2C[C@H]3C[C@H](C(=O)NC4CCC4)[C@@H](C2)O3)c1 | -1
CCOc1ccc(-c2nc3c(s2)CN(C(=O)Nc2cc(C)ccc2OC)CC3)cc1 | -104*
CCOCc1cncc2c1CCN(C(=O)c1ccc[nH]1)C2 | -2
Nc1cc(N)nc(SCc2ccccc2)n1 | 172
Cc1cc(C)c(NC(=O)Cn2c(=O)cc(-c3nc(C4CC4)no3)c3ccccc32)c(C)c1 | -27
Cc1cc(C)n(-c2ccc(OCC(=O)Nc3ccc4c(c3)N(C)CCC4)nn2)n1 | 16
CC(=O)Nc1ccccc1NC(=O)CN(C)CCC1CCCCO1 (stereo not drawn) | -2
Cc1ccc(-c2nc3c(s2)CN(S(=O)(=O)c2ccc(Cl)cc2)CC3)cc1 | 23
CCOc1ccc(C(NC(=O)c2ccc(C)cc2)n2nnc3ccccc32)cc1 (stereo not drawn) | -8
CCn1ncc(C(=O)NCc2cncn2CC(C)C)c1C | 9
Cc1ccc(-c2coc(-c3ccc(NC(=O)Nc4ccccc4)cc3)n2)cc1 | 16
COc1ccc(S(=O)(=O)N2CCCc3ccccc32)cc1 | -113*
O=C(NCCc1csc(-c2ccccc2)n1)c1cccs1 | 246
CSc1ccc(NC(=O)N2CCC(c3nc(C(=O)N4CCCC4)c(C)o3)CC2)cc1 | -84*
CN(C1CCCCC1)S(=O)(=O)c1ccc(NCc2cnn3cccnc23)cc1 | -1
CCc1cnc(N2CC[C@@H]3[C@H]2CCN3c2nncs2)nc1 | -5
CCOC(=O)c1c(NC(=O)CSc2nc(C)cc(C)n2)sc(C(C)=O)c1C | -24
CC1CN(CC(=O)NCc2ccc3c(c2)OCO3)Cc2cc(Cl)ccc2O1 (stereo not drawn) | 3
O=C(Nc1ccc(N2CCCCC2)cc1)c1ccccc1Cl | 199
COc1ccc(C2(C(=O)Nc3ccc(N4CCCC4)c4nonc34)CCOCC2)cc1 | 12
COc1ncccc1-c1ccc(NC2CCCC2)nn1 | -33
Cc1oc(-c2ccc(F)cc2F)nc1CN1CCN(c2ccccc2Cl)CC1 | 21
SMILES | Tg IFNy HTS
Cc1nn(CC(C)C)cc1S(=O)(=O)N1CCN(C)C(=O)C(Cc2ccccn2)C1 (stereo not drawn) | 10
CCOCC1c2c(cnn2CC2CC2)CCN1Cc1nccs1 (stereo not drawn) | -16
Cc1cccc(-c2nn3c(c2-c2ccnc4ccc(C(N)=O)cc24)CCC3)n1 | -78*
COc1ccc(-c2nc(CSc3nc4c(=O)[nH]cnc4n3-c3ccc(C)cc3)c(C)o2)cc1 | 4
Cc1cnc(C(=O)N2CCC(O)(CN(C)C)C2)cn1 (stereo not drawn) | 1
O=c1cc(O)c2ccccc2n1-c1ccccc1 | 46
CC(=O)N1CCc2c(nc(-c3ccncc3)nc2NCc2cc(C)[nH]n2)C1 | -44
COc1ccc(S(=O)(=O)Nc2ccc3c(c2)C(=O)N([C@@H](C)CO)C[C@@H](C)[C@H](CN(C)C(=O)Nc2c(C)noc2C)OCCCC[C@@H](C)O3)cc1 | 80
Cn1ccc2c(-c3cc(N)nc(N4CCOCC4)n3)ccnc21 | -17
Cc1oc(-c2ccc(NC(=O)C3CCCCC3)cc2)nc1Cn1cccn1 | -54
O=C(O)c1cc(Br)cc(S(=O)(=O)NCc2cccnc2)c1 | 1
Cc1ccc(S(=O)(=O)c2ncsc2SCc2ccc(Cl)cc2Cl)cc1 | -94*
Cc1ccc(CNC(=O)c2nnn(Cc3nc(-c4ccc(C)cc4)oc3C)c2C)cc1 | -94*
COc1ccc2c(c1)NC1(CCN(C(=O)COc3ccc(F)cc3)CC1)c1cccn1-2 | 59
O=C1CC(C(=O)N2CCC[C@]3(CCC(=O)N3)[C@H]2c2cccc(F)c2)c2ccccc2N1 (stereo partly drawn) | 24
CCN(CC)CCNC(=O)c1c(C)[nH]c(/C=C2\C(=O)Nc3ccc(F)cc32)c1C | -75*
O=C(NCCSCc1ccco1)c1cnn(-c2ccccc2)c1C(F)(F)F | 8
CN(C)C(=O)N1CCn2cc(Cn3cccn3)nc2C1 | 90
Cc1cnn(Cc2nc(-c3ccc(NC(=O)c4cccc(C#N)c4)cc3)oc2C)c1 | -50
CC(C)N1CC2(CCN(C3CCOC3)CC2)c2ccccc21 (stereo not drawn) | 12
CSc1nsc(SCC(=O)Nc2ccc(C)cc2)n1 | 99
COc1ccc(S(=O)(=O)Nc2ccc3c(c2)C(=O)N([C@H](C)CO)C[C@H](C)[C@@H](CN(C)S(=O)(=O)c2ccc(Cl)cc2)OCCCC[C@@H](C)O3)cc1 | 4
Cc1nc(CN2CCOCC3(CNCCO3)C2)cs1 (stereo not drawn) | -90*
O=C(Nc1ccccc1)N(Cc1ccc(Cl)cc1)Cc1nc2ccccc2c(=O)[nH]1 | -46
CC1CCN(S(=O)(=O)c2ccc3c(ccc(=O)n3CC(=O)NC(C)C)c2)CC1 | 1
